PubChem BioAssay (NCATS)
Inconclusive results are not listed. Active and inactive are the calls of the source. Calls come from the whole dose curve; as a rule, active = well fitted curve in the direction sought with a large enough effect; inconclusive = small, poorly fitted or top-dose-only effect, or another doubt; inactive = no such curve, though single readings can be large; an effect the other way counts as inactive or inconclusive.

Tests used:
[1] = test system: CRL-7250; assay: Cytotoxic Profiling of Annotated Libraries Using Quantitative High-Throughput Screening (AID 1296008); conditions: Five cell lines viability, CellTiter-Glo ATP luminescence, 48-72 h; max response: hits give low values; note: nearly all actives have a fitted effect of over 60% in size; note: potency is the fitted concentration of half-maximal effect; for max response: % is set by controls: 0 for no effect and ±100 for the full control effect
Summary of the method: (§1)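 Cytotoxicity was measured as CellTiter-Glo ATP luminescence, read after 10 min at room temperature. Compound treatment of the cells lasted 48 or 72 hr at 37 degrees Celsius in a qHTS format.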

[2] = test system: HaCat; assay: as above; conditions: Five cell lines viability, CellTiter-Glo ATP luminescence, 48-72 h; max response: hits give low values
Summary of the method: as §1

[3] = test system: KB-3-1; assay: as above; conditions: Five cell lines viability, CellTiter-Glo ATP luminescence, 48-72 h; max response: hits give low values
Summary of the method: as §1

[4] = test system: C33A; assay: Primary qHTS to identify gynecologic anti-cancer compounds using libraries of approved drugs and bioactive compounds (AID 1345084); conditions: Gynecologic cancer cell panel viability, ATPlite luminescence, 48 h; series mostly up to 57.5 µM; note: % is set by controls: 0 for no effect and ±100 for the full control effect; nearly all actives have a fitted effect of over 55% in size
Summary of the method: (§2)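 Five-concentration response, 48 h; readout is ATP-driven luciferase luminescence.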

[5] = test system: CAOV3; assay: as above; conditions: Gynecologic cancer cell panel viability, ATPlite luminescence, 48 h; series mostly up to 57.5 µM
Summary of the method: as §2

[6] = test system: Es-2; assay: as above; conditions: Gynecologic cancer cell panel viability, ATPlite luminescence, 48 h; series mostly up to 57.5 µM
Summary of the method: as §2

[7] = test system: HeLa; assay: as above; conditions: Gynecologic cancer cell panel viability, ATPlite luminescence, 48 h; series mostly up to 57.5 µM
Summary of the method: as §2

[8] = test system: Hek293T; assay: as above; conditions: Gynecologic cancer cell panel viability, ATPlite luminescence, 48 h, control line for the selectivity index; series mostly up to 57.5 µM
Summary of the method: as §2

[9] = test system: JEG-3; assay: as above; conditions: Gynecologic cancer cell panel viability, ATPlite luminescence, 48 h; series mostly up to 57.5 µM
Summary of the method: as §2

[10] = test system: OV90; assay: as above; conditions: Gynecologic cancer cell panel viability, ATPlite luminescence, 48 h; series mostly up to 57.5 µM
Summary of the method: as §2

[11] = test system: HACAT; assay: qHTS assay to identify novel small-molecules to repurpose for Merkel cell carcinoma treatment (AID 1296009); conditions: MCC and control cell lines, CellTiter-Glo viability, 72 h; at 44.8 µM (top of the series) unless noted; note: nearly all actives have a fitted effect of over 60% in size
Summary of the method: (§3)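 After compound transfer in DMSO, plates were kept 72 hr at 37 degree celsius. Luminescent ATP signal from CellTiter-Glo served as viability measure, normalized against DMSO and no-cell controls.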

[12] = test system: CASKI; assay: Primary qHTS to identify gynecologic anti-cancer compounds using libraries of approved drugs and bioactive compounds (AID 1345084); conditions: Gynecologic cancer cell panel viability, ATPlite luminescence, 48 h; series mostly up to 57.5 µM; note: % is set by controls: 0 for no effect and ±100 for the full control effect; nearly all actives have a fitted effect of over 55% in size
Summary of the method: as §2

[13] = test system: PA-1; assay: as above; conditions: Gynecologic cancer cell panel viability, ATPlite luminescence, 48 h; series mostly up to 57.5 µM
Summary of the method: as §2

[14] = test system: SKOV3; assay: as above; conditions: Gynecologic cancer cell panel viability, ATPlite luminescence, 48 h; series mostly up to 57.5 µM
Summary of the method: as §2

[15] = test system: NIH3T3; assay: Cytotoxic Profiling of Annotated Libraries Using Quantitative High-Throughput Screening (AID 1296008); conditions: Five cell lines viability, CellTiter-Glo ATP luminescence, 48-72 h; max response: hits give low values; note: nearly all actives have a fitted effect of over 60% in size; note: potency is the fitted concentration of half-maximal effect; for max response: % is set by controls: 0 for no effect and ±100 for the full control effect
Summary of the method: as §1

[16] = test system: NIH3T3; assay: qHTS assay to identify novel small-molecules to repurpose for Merkel cell carcinoma treatment (AID 1296009); conditions: MCC and control cell lines, CellTiter-Glo viability, 72 h; series mostly up to 44.8 µM; note: nearly all actives have a fitted effect of over 60% in size
Summary of the method: as §3

C=CC(=O)N1CCCC(n2nc(-c3ccc(Oc4ccccc4)cc3)c3c(N)ncnc32)C1 (centres undefined)
inactive: max response [1] 3.87% | max response [3] -21.4% | Potency [4] | Potency [5] | Potency [6] | Potency [7] | Potency [8] | Potency [9] | Potency [10]
active: Potency [2] 1.3 µM

C=C1C(=O)O[C@@H]2/C=C(\C)CC/C=C(/C=O)[C@H](OC)[C@@H](OC(=O)C(C)C)[C@@H]12
inactive: max response [1] 2.09% | outcome [2] | outcome [3] | outcome [11] | Potency [4] | Potency [5] | Potency [12] | Potency [7] | Potency [9] | Potency [13] | Potency [14]

COC(CCc1ccc(O)cc1)CC(=O)CCc1ccc(O)cc1 (centres undefined)
inactive: max response [1] 3.53% | max response [2] -18.6% | outcome [3] | Potency [4] | Potency [12] | Potency [6] | Potency [7] | Potency [8] | Potency [10] | Potency [13] | Potency [14]

Cc1cccc(C#Cc2cc(F)cc(C#N)c2)n1
inactive: max response [1] -2.01% | max response [2] -1.48% | max response [3] 2.45% | Potency [4] | Potency [5] | Potency [12] | Potency [6] | Potency [7] | Potency [8] | Potency [9] | Potency [10] | Potency [13] | Potency [14]

Fc1ccc(-c2nc(-c3c(F)cccc3F)[nH]c2-c2ccncc2)cc1
inactive: max response [1] -5.53% | max response [2] -17.9% | max response [3] 3.89% | Potency [4] | Potency [5] | Potency [12] | Potency [6] | Potency [8] | Potency [13]

COc1ccc2c(c1O[C@H]1CCNC1)CCC2
inactive: max response [1] -1.86% | outcome [2] | outcome [15] | outcome [11] | Potency [16] | Potency [4] | Potency [5] | Potency [12] | Potency [6] | Potency [7] | Potency [8] | Potency [9] | Potency [10] | Potency [13]

Cc1cnn(-c2ccccc2)c1NC(=O)COCc1ccccc1
inactive: max response [1] -16.8% | max response [2] 3.62% | max response [3] 3.83% | Potency [4] | Potency [5] | Potency [12] | Potency [6] | Potency [7] | Potency [8] | Potency [9] | Potency [10] | Potency [13] | Potency [14]

O=C(O)CSc1cc(NS(=O)(=O)c2ccc(Br)cc2)c2ccccc2c1O
active: Potency [1] 23.1 µM | Potency [3] 18.4 µM
inactive: outcome [2] | outcome [11] | Potency [4] | Potency [12] | Potency [6] | Potency [8] | Potency [10]

C=C1/C(=C/C=C2\CCC[C@]3(C)[C@@H]([C@H](C)/C=C/[C@H](O)C4CC4)CC[C@@H]23)C[C@@H](O)C[C@@H]1O
inactive: max response [1] -7.4% | max response [2] -5.44% | max response [3] 7.77% | Potency [4] | Potency [5] | Potency [12] | Potency [6] | Potency [7] | Potency [8] | Potency [9] | Potency [10] | Potency [13] | Potency [14]

O=C(Nc1ccc(Cl)cc1)c1ccccc1NCc1ccncc1
inactive: max response [1] 0.592% | max response [2] -24.7% | max response [3] -12.3% | Potency [4] | Potency [5] | Potency [12] | Potency [6] | Potency [7] | Potency [8] | Potency [9] | Potency [10] | Potency [13] | Potency [14]

C=C1C(=O)OC2/C=C(\C)CC/C=C(\C=O)C(OC)C(OC(=O)C(C)CC)C12 (centres undefined)
inactive: max response [1] -23.9% | outcome [2] | max response [3] -2.57% | outcome [11] | Potency [4] | Potency [5] | Potency [12] | Potency [7] | Potency [9] | Potency [10] | Potency [13] | Potency [14]

CCN1C(C)(C)CC(Oc2ccc(C(=O)Nc3ccc(NC(=O)Nc4cc(C(C)(C)C)on4)cc3)nc2)CC1(C)C
inactive: max response [1] -1.6% | outcome [2] | outcome [15] | outcome [11] | Potency [16] | Potency [4] | Potency [5] | Potency [12] | Potency [6] | Potency [7] | Potency [8] | Potency [9] | Potency [10] | Potency [13]

CN(C)[C@@H]1CCc2[nH]c3ccc(NC(=O)c4ccc(F)cc4)cc3c2C1
inactive: max response [1] -12.5% | max response [2] -11.8% | max response [3] 1.75% | Potency [4] | Potency [5] | Potency [12] | Potency [6] | Potency [7] | Potency [8] | Potency [9] | Potency [10] | Potency [13] | Potency [14]

COc1cc(/C=C2\CC[C@H]3COC[C@@H](c4cc(F)c(F)c(F)c4)N3C2=O)ccc1-n1cnc(C)c1
inactive: max response [1] 3.12% | outcome [2] | outcome [15] | outcome [11] | Potency [16] | Potency [4] | Potency [5] | Potency [12] | Potency [6] | Potency [7] | Potency [8] | Potency [9] | Potency [10] | Potency [13]
